Compound activity from PubChem BioAssay.
SKKanGAS inh = inhibitors of SKKanGAS S. pyogenes growth in kanamycin (SK-promoter or general growth effect); BacTiter-Glo, 6 h; actives 1.3% (n = 300,000); inhibition, % at 7.5 µM;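 active means mean replicate score, as percent of positive control median, at least 50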;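 further: strain carries kanamycin resistance gene driven by streptokinase promoter and grows in 40 µg/ml kanamycin; loss of luminescence reflects streptokinase promoter inhibition or plain growth inhibition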
NALP3 yeast inh = NALP3 inhibition in yeast; Yeast reconstituted NLRP3/ASC/caspase-1, beta-gal luminescence, 24 h; inhibition, % at 10 µM; actives 0.39% (n = 330,000); AID 2825;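 active means inhibition of 50% or more; inactive means inhibition below 50%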
TIM10 inh = TIM10 yeast growth inhibition; actives 1.4% (n = 330,000); inhibition, % at 10 µM; AID 463195; S. cerevisiae TIM10 strain growth, BacTiter-Glo luminescence, 24 h;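 active means inhibition of 40% or more at the single tested concentration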;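 further: wild-type TIM10 isogenic control strain grown at permissive 25 °C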
tim23-1 inh = growth inhibitors of tim23-1 mutant yeast; AID 463212; inhibition, % at 20 µM; actives 1.3% (n = 330,000); S. cerevisiae tim23-1 growth, BacTiter-Glo luminescence, 24 h;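 active means growth inhibition of the mutant yeast at or above 50%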;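 further: temperature-sensitive mutant grown at 25 °C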
tim10-1 inh = tim10-1 yeast growth inhibition; S. cerevisiae tim10-1 ts strain growth, BacTiter-Glo, 24 h; inhibition, % at 20 µM; actives 2.2% (n = 330,000); AID 463190;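 active means inhibition of at least 40%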;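 further: mutant grown at 25 °C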
Hits are given with their value. Most compounds without a hit are left out; they make up all but 4.6% or so of the library.

`Cc1ccc(N(Cc2cc3ccc(C)cc3[nH]c2=O)S(=O)(=O)c2ccccc2)cc1` gave SKKanGAS inh inactive, NALP3 yeast inh inactive, TIM10 inh inactive, tim23-1 inh inactive and tim10-1 inh inactive.
`c1ccc(-c2nc(C3CCCCC3)c3ccccc3n2)cc1` gave SKKanGAS inh inconclusive, NALP3 yeast inh inactive, TIM10 inh inactive, tim23-1 inh inactive and tim10-1 inh inactive.
Screening Cc1ccccc1/C=N/n1c(-c2cc(-c3ccccc3)n[nH]2)n[nH]c1=S returned SKKanGAS inh inactive, NALP3 yeast inh inactive, TIM10 inh inactive, tim23-1 inh inactive and tim10-1 inh inactive.
Screening CCc1nc(Nc2ccncc2)c2oc3ccccc3c2n1 returned SKKanGAS inh inactive, NALP3 yeast inh inactive, TIM10 inh inactive, tim23-1 inh inactive and tim10-1 inh inactive.
`CC(=O)Nc1ccc2c(c1)nc(C)n2-c1ccccc1` gave SKKanGAS inh inactive, NALP3 yeast inh inactive, TIM10 inh inactive, tim23-1 inh inactive and tim10-1 inh inactive.
Screening O=C(CCCN1C(=O)/C(=C/c2cccc(Br)c2)SC1=S)Nc1cccnc1 returned SKKanGAS inh inactive, NALP3 yeast inh inactive, TIM10 inh inactive, tim23-1 inh inactive and tim10-1 inh inactive.
`O=C(c1ccccc1)c1cc2ccc(O)cc2oc1=O` gave SKKanGAS inh 62, NALP3 yeast inh inactive, TIM10 inh inactive, tim23-1 inh inactive and tim10-1 inh inactive.
Screening COc1cc(C)c(Cl)cc1S(=O)(=O)N1CCSC1 returned SKKanGAS inh inactive, NALP3 yeast inh inactive, TIM10 inh inactive, tim23-1 inh inactive and tim10-1 inh inactive.
For COc1cc(/C=N/N(c2ccccc2)c2ccccc2)ccc1O the results were SKKanGAS inh inactive, NALP3 yeast inh inactive, TIM10 inh inactive, tim23-1 inh inactive and tim10-1 inh inactive.
COc1cc([N+](=O)[O-])cc(/C=N\NC(=O)C2COc3ccccc3O2)c1O (configuration not stated) was read as SKKanGAS inh 104, NALP3 yeast inh inactive, TIM10 inh inactive, tim23-1 inh inactive and tim10-1 inh inactive.
Screening S=c1[nH]nc(-c2cc(-c3ccccc3)n[nH]2)n1/N=C/c1c(Cl)cccc1Cl returned SKKanGAS inh 61, NALP3 yeast inh inactive, TIM10 inh inactive, tim23-1 inh inactive and tim10-1 inh inactive.
`COc1cc(C(=O)N/N=C/c2ccc(OC(=O)c3cccc(C)c3)cc2)ccc1O` gave SKKanGAS inh 52.0, NALP3 yeast inh inactive, TIM10 inh inactive, tim23-1 inh inactive and tim10-1 inh inactive.
`CSc1ccc(S(=O)(=O)NCC(=O)OCC(=O)N2CCCC2=O)cc1[N+](=O)[O-]` gave SKKanGAS inh 68, NALP3 yeast inh inactive, TIM10 inh inactive, tim23-1 inh inactive and tim10-1 inh inactive.
For S=C(Nc1ccc(Cl)cc1)NC1CCCCC1 the results were SKKanGAS inh inactive, NALP3 yeast inh inactive, TIM10 inh inactive, tim23-1 inh inactive and tim10-1 inh inactive.
Oc1ccccc1-c1nc2c3ccccc3c3ccccc3c2[nH]1 was read as SKKanGAS inh 86.
Screening Cc1n[nH]c(C)c1CCCCOc1ccccc1F returned SKKanGAS inh 68, NALP3 yeast inh inactive, TIM10 inh inactive, tim23-1 inh inactive and tim10-1 inh inactive.
`COc1ccc(/C=C2\Sc3ccc(C(=O)NCC4CCCO4)cc3N(C)C2=O)cc1` (configuration not stated) gave SKKanGAS inh 91.8, NALP3 yeast inh inactive, TIM10 inh inactive, tim23-1 inh inactive and tim10-1 inh inactive.
`Nc1ccc(Nc2nc3ccccc3[nH]2)cc1` gave SKKanGAS inh inactive, NALP3 yeast inh inactive, TIM10 inh inactive, tim23-1 inh inactive and tim10-1 inh inactive.
`CCOC(=O)c1cc(CC)sc1NC(=O)c1ccc(N2C(=O)CCC2=O)cc1` gave SKKanGAS inh 55, NALP3 yeast inh inactive, TIM10 inh inactive, tim23-1 inh inactive and tim10-1 inh inactive.
CS(=O)(=O)c1sc2nc(-c3cccs3)cc(-c3ccccc3)c2c1N was read as SKKanGAS inh inactive, NALP3 yeast inh inactive, TIM10 inh inactive, tim23-1 inh inactive and tim10-1 inh inactive.
Screening O=C1/C(=C\c2cc(Cl)c(O)c(Cl)c2)SC(=S)N1Cc1ccccc1 returned SKKanGAS inh 90.
